Calls of active or inactive are those of the source. Calls come from the whole dose curve; as a rule, active = well fitted curve in the direction sought with a large enough effect in the repeat runs; inconclusive = weak or mixed curves; inactive = flat fitted curve, though single readings scatter.
Assay: qHTS assay to test for compound auto fluorescence at 590 nm (red) in HEK293 cell free culture (AID 720683)
Conditions: cell-free medium autofluorescence, Ex540/Em590 red; series mostly up to 91.3 µM
Summary of the method: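 Tox21 10K library compounds were pinned into cell-free DMEM with 10% FBS and fluorescence was read at excitation 540 nm. Activity is expressed as Rose Bengal sodium equivalency.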

| Structure (SMILES) | outcome |
| --- | --- |
| O=C(N/N=C/c1ccc([N+](=O)[O-])o1)c1cc([N+](=O)[O-])cc([N+](=O)[O-])c1O | inactive |
| C=CC(=O)OCC | inactive |
| C=CCc1ccccc1O | inactive |
| Nc1ccc2c(c1)Cc1ccccc1-2 | inactive |
| C[C@H]1[C@@H]2Cc3ccc(O)cc3[C@@]1(C)CCN2C | inactive |
| COC1=CC(=O)O[C@@H](/C=C/c2ccc3c(c2)OCO3)C1 | inactive |
| CCC(C)(C)c1ccc(O)c(C(C)(C)CC)c1 | inactive |
| O=C(O)c1cc(I)cc(I)c1I | inactive |
| CCCCCBr | inactive |
| O=S(=O)(Cl)Cl | inactive |
| O=C(O)C(O)C(O)C(=O)O (stereo not drawn) | inactive |
| Cc1ncc(C[n+]2csc(CCO)c2C)c(N)n1 | inactive |
| C[CH2][Hg][S]c1ccccc1C(=O)O | inactive |
| O=P(OCC(Br)CBr)(OCC(Br)CBr)OCC(Br)CBr (stereo not drawn) | inactive |
| CCCCCCCCCCCC[N+](C)(C)CCOc1ccccc1 | inactive |
| CCC1(CCC(C)C)C(=O)NC(=O)NC1=O | inactive |
| O=[N+]([O-])O[C@H]1CO[C@H]2[C@@H]1OC[C@H]2O[N+](=O)[O-] | inactive |
| CCC(C)Cl (stereo not drawn) | inactive |
| [Cl-].[Cl-].[Hg+2] | inactive |

| Structure (SMILES) | outcome |
| --- | --- |
| CC1(C)[C@H](C(=O)O[C@H](C#N)c2cccc(Oc3ccccc3)c2)[C@@H]1C=C(Br)Br | inactive |
| OC[P+](CO)(CO)CO | inactive |
| O=C(O)c1cc(Cl)ccc1Cl | inactive |
| C[N+]1(CCC(C(N)=O)(c2ccccc2)c2ccccc2)CCCCC1 | inactive |
| COP(=O)(OC)OC(Br)C(Cl)(Cl)Br (stereo not drawn) | inactive |
| Nc1cccc2ccccc12 | inactive |
| O=C(Cc1ccccc1)c1ccccc1 | inactive |
| CCC1(CC)C(=O)NC(=O)NC1=O | inactive |
| CC(C)(C)N(NC(=O)c1ccc(Cl)cc1)C(=O)c1ccccc1 | inactive |
| CC(=O)NNc1ccccc1 | inactive |
| c1ccc2sc(SNC3CCCCC3)nc2c1 | inactive |
| CCC1CCC(=O)O1 (stereo not drawn) | inactive |
| O=C(O)CCCOc1ccc(Cl)cc1Cl | inactive |
| O=[N+]([O-])c1cc(Cl)c(Cl)cc1Cl | inactive |
| Nc1ccccc1C(=O)OCCc1ccccc1 | inactive |
| CC(C)(C)CC(C)(C)c1ccc(O)cc1 | inactive |
| CN1C(=O)CN=C(c2ccccc2)c2cc([N+](=O)[O-])ccc21 | inactive |
| NC(=S)c1c(Cl)cccc1Cl | inactive |
| CC(=O)OC(c1ccccc1)C(Cl)(Cl)Cl (stereo not drawn) | inactive |
